Bioassay records (PubChem BioAssay)
PAFAH1B2 inh – PAFAH1B2 enzyme inhibitors, primary screen, biochemical, fluorescence polarization, human | Platelet-activating factor acetylhydrolase IB subunit alpha2 (Homo sapiens), P68402 | recombinant PAFAH1B2, FP-rhodamine activity probe | hit rate 1.2% among 340,000 | inhibition, % at 3.39 µM;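 active = inhibition above the mean of all tested compounds plus 3 SD, cut at about 24% in these data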;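 also: 0% = enzyme with DMSO and 100% = wells lacking PAFAH1B2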
Target sequence (P68402 whole entry, looked up): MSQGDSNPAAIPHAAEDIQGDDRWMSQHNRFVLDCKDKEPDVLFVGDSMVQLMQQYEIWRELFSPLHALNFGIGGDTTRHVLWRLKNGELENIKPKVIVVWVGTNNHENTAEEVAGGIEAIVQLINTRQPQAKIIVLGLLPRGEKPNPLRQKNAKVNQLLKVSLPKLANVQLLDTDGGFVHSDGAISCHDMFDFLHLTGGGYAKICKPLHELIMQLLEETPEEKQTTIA
Fam108B inh – mouse Fam108B serine hydrolase inhibitors, primary screen, counter-screen for RBBP9 inhibitor project, biochemical, fluorescence polarization. recombinant Fam108B, FP-Rh probe fluorescence polarization. inhibition, % at 9.51 µM. hit rate 0.33% among 300,000;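 active = inhibition above the screen mean inhibition plus 3 SD, computed separately per campaign, cut at about 18% in these data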;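 also: inhibitors lower polarization as less probe binds the enzyme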
PAFAH2 FP inh – PAFAH2 enzyme inhibitors, primary screen, biochemical, fluorescence polarization, human; hit rate 0.99% among 340,000; recombinant PAFAH2, FP-rhodamine activity probe; AID 492956, 2010; inhibition, % at 3.39 µM; Platelet-activating factor acetylhydrolase 2, cytoplasmic (Homo sapiens), Q99487;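 active = inhibition above the mean over all tested compounds plus 3 SD, cut at about 30% in these data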;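 also: inhibitors block probe labeling of enzyme so polarization drops; 0% = enzyme with DMSO and 100% = wells lacking PAFAH2 protein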
PME-1 inh – PME-1 inhibitors via competitive probe labeling, primary screen, biochemical, fluorescence polarization, FP-Rh probe, HTS | hit rate 0.53% among 320,000 | recombinant PME-1 | inhibition, % at 5.9 µM | AID 2130, 2009 | Protein phosphatase methylesterase 1 (Homo sapiens), Q9Y570;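 active = inhibition above the campaign mean of all compounds plus 3 SD, cut at about 26% in these data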;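 also: competitive labeling of PME-1 active site by serine hydrolase directed probe; 0% = PME-1 with DMSO and 100% = wells lacking PME-1 enzyme; inhibitors block probe labeling so polarization falls and inhibition rises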
PAFAH1B3 FP inh – PAFAH1B3 enzyme inhibitors, primary screen, biochemical, fluorescence polarization, human. inhibition, % at 3.39 µM. AID 492972, 2010. recombinant PAFAH1B3, FP-rhodamine probe. Platelet-activating factor acetylhydrolase IB subunit alpha1 (Homo sapiens), Q15102. hit rate 0.28% among 340,000;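 active = inhibition above the screen-wide average of all tested compounds plus 3 SD, cut at about 25% in these data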;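 also: 0% = enzyme with DMSO only and 100% = wells lacking PAFAH1B3 protein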
Target sequence (Q15102 whole entry, looked up): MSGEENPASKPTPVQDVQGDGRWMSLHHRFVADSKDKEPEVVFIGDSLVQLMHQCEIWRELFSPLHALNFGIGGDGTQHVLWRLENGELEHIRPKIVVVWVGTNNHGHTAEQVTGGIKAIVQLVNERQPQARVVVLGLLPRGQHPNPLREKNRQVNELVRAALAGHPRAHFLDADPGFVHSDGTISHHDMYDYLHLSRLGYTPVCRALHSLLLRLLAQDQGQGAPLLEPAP
pPAFAH FP inh – pPAFAH enzyme inhibitors, primary screen, biochemical, fluorescence polarization, human; Platelet-activating factor acetylhydrolase (Homo sapiens), Q13093; recombinant pPAFAH, FP-rhodamine probe fluorescence polarization; inhibition, % at 3.39 µM; hit rate 1.5% among 330,000; AID 463082, 2010;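 active = inhibition above the mean inhibition across the screen plus 3 SD, cut at about 25% in these data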;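 also: inhibitors block binding of the rhodamine activity-based probe so polarization drops; 0% = enzyme with DMSO and 100% = wells lacking pPAFAH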
pPAFAH FP conf – pPAFAH (PLA2G7) enzyme inhibitors, confirmation, biochemical, fluorescence polarization, human; shares compounds with pPAFAH FP inh; recombinant pPAFAH, FP-Rh probe fluorescence polarization; inhibition, % at 3.39 µM; hit rate 72% among 2,300;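 active = mean inhibition of the triplicate above the hit cutoff set for the earlier primary screen, cut at about 25% in these data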;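 also: 0% = enzyme with DMSO and 100% = wells lacking pPAFAH enzyme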
An asterisk follows results filed as active; · = no result shown. Hits are enriched below; roughly 2.9% of the tested compounds scored in any of these assays.

SMILES	PAFAH1B2 inh	Fam108B inh	PAFAH2 FP inh	PME-1 inh	PAFAH1B3 FP inh	pPAFAH FP inh	pPAFAH FP conf
COc1ccc(S(=O)(=O)N2CCN(CC(O)COc3ccc(C#N)cc3)CC2)cc1OC (stereo not given)	1	-3	3	2	9	4	·
CC(C)=CCC/C(C)=C/CNC(=O)C[C@H]1C[C@H](C(=O)N(C(C)C)C(C)C)[C@@]2(C)c3[nH]c4cc(CCC(=O)N(C)C)ccc4c3CCN2C1=O	4	·	-2	·	4	68*	59*
CS(=O)(=O)c1ccc(Cl)c(NC(=O)COC(=O)c2ccc(S(=O)(=O)N3CCCC3)cc2)c1	0	·	-2	·	0	7	·
CC(C)=CCC/C(C)=C/CNC(=O)C[C@H]1C[C@H](C(=O)N2CCOCC2)[C@@]2(CCC3CCCC3)c3[nH]c4cc(CCC(=O)N(C)C)ccc4c3CCN2C1=O	6	·	2	·	7	39*	27*
Cc1cc(C)c(NC(=O)CN2C(=O)NC3(CCOc4ccccc43)C2=O)c(C)c1 (stereo not given)	8	-3	-1	0	7	2	·
Cc1ccc(C2C(C#N)=C(N)Oc3c2sc2ccccc32)o1 (stereo not given)	·	4	·	6	·	38*	30*
C/C(CC(=O)Nc1ccc2ccccc2c1)=N\NC(=O)c1ccc(O)c(O)c1	5	1	14	-4	12	54*	55*
CCOC(=O)c1[nH]c(C)c(C(=O)OCC(=O)N2CCc3ccccc32)c1C	0	-10	0	-4	0	1	·
CCOCCCNC(=O)C1CC(=O)N(C2CCCC2)C1 (stereo not given)	2	0	-11	-4	8	2	·
CCOc1ccc(N2CC(C(=O)Nc3ccc(F)cc3F)CC2=O)cc1 (stereo not given)	1	2	-10	-1	4	37*	-5
NC(=O)Cn1c(=O)n(Cc2ccco2)c(=O)c2c3c(sc21)CCCCC3	0	9	13	1	1	36*	15
O=C(N/N=C/c1ccc([N+](=O)[O-])o1)c1cc2c(ccc3ccccc32)o1	2	·	17	·	2	·	·
CC(=N)c1c(O)c2ccccc2oc1=O	5	-1	2	-11	3	63*	1
O=C(NCC1CCCO1)c1onc(CSc2ccccc2F)c1C(=O)O (stereo not given)	4	0	17	3	-4	4	·
Cc1cc(SCC(=O)N/N=C/c2ccc(O)c(O)c2O)c(C)cc1Br	-6	10	2	31*	13	57*	75*
CC(=O)N1CCC(=NNC(=O)c2cc3ccccc3cc2O)CC1	6	6	12	19	14	44*	6
NCCCCNCCCN	3	-1	-4	-2	14	62*	0
CN(C)C1(CN=Cc2cc(Cl)cc([N+](=O)[O-])c2O)CCCCC1	8	11	34*	5	5	42*	28*
C=CCNc1nc(Cl)nc(Nc2ccc(OC)cc2OC)n1	6	4	7	1	9	-3	·
N#CCCN1CCn2c1nc1ccccc12	2	3	3	-3	7	0	·
CCOc1ccc(Nc2nc(NCC3CCCO3)c3ccccc3n2)cc1 (stereo not given)	7	6	5	-61	8	67*	55*
COCCN=C1Sc2nc3ccc(C)cc3cc2CN1Cc1ccco1	6	-2	0	4	-1	64*	51*
CCOc1cc(/C=C(\C#N)c2[nH]nc(N)c2C#N)ccc1O	7	10	3	12	12	37*	16
CCC1CCc2c(sc(N)c2C(N)=O)C1 (stereo not given)	-2	0	0	-2	11	8	·
O=C(NN=C1CCCCCC1)c1cc2ccccc2cc1O	6	2	5	17	9	58*	11
SMILES	PAFAH1B2 inh	Fam108B inh	PAFAH2 FP inh	PME-1 inh	PAFAH1B3 FP inh	pPAFAH FP inh	pPAFAH FP conf
COC(=O)C(N)Cc1ccc(O)c(O)c1 (stereo not given)	1	0	-3	9	7	14	·
CCN(CC)S(=O)(=O)c1cccc(NC(=O)COC(=O)c2cncc(Br)c2)c1	0	·	-2	·	4	8	·
Cc1onc(C(=O)N2CCN(C(c3ccccc3)c3ccccc3)CC2)c1[N+](=O)[O-]	-3	-4	-4	-5	2	13	·
CC(=O)OC1CSC2c3ccccc3C(=O)N2Cc2sccc21 (stereo not given)	1	4	-5	5	-3	0	·
CCOc1ccc(-n2c(=O)c3c4c(sc3n(CC(=O)NCc3ccco3)c2=O)CCC4)cc1	-19	-70	-47	-65	-32	-19	·
O=C(CSCc1n[nH]c(=O)[nH]1)NCCOc1cccc(Oc2ccccc2)c1	7	0	0	2	7	36*	7
COc1ccc(Cc2nc3ccc(C(=O)NCC(C)(C)OC)cc3o2)cc1	-1	0	1	-2	14	-10	·
Cc1ccc(NC2=C(Cl)C(=O)c3ccccc3C2=O)cc1	9	10	9	21	16	6	·
CSc1nsc(SCC(=O)Nc2c(C)n(C)n(-c3ccccc3)c2=O)n1	-2	1	2	1	6	-1	·
O=[N+]([O-])c1ccc2n[nH]nc2c1	5	-1	-1	-5	12	3	·
COC(CNC(=O)c1ccc2c3c(onc13)-c1ccccc1C2=O)OC	5	5	0	6	11	7	·
CCOc1ccc(C=NNc2ccc(S(=O)(=O)Nc3ccccc3C(=O)O)cc2[N+](=O)[O-])cc1	18	·	21	·	25	57*	86*
CCOc1cccc(=O)c2c(C)n(-c3ccc(C(=O)O)cc3)c(C)c12	3	13	8	-15	6	38*	21
O=C(N/N=C/C1CC=CCC1)c1cc2ccccc2cc1O (stereo not given)	0	6	9	15	15	44*	17
[O-][n+]1onc2c1CCc1nnccc1-2	3	-1	8	-2	7	1	·
CN1C(C(=O)NCc2ccco2)=CC(c2ccc(F)cc2)=NS1(=O)=O	-7	-3	3	5	-7	67*	10
CCOc1ccccc1CNCc1ccc(C(=O)O)cc1	-4	1	-2	1	6	-6	·
O=C1CC(N(O)c2ccccc2)C(=O)N1c1ccc(Cl)c(Cl)c1 (stereo not given)	-3	-2	1	22	4	49*	5
COc1ccc(CNC(=O)CN2C(=O)NC3(CCCCCC3)C2=O)cc1	5	·	0	·	6	61*	5
